Measurements from the supplement of paper PMC10646978.
± gives the standard deviation.

Assays:
Conditions in all cases: modulator concentration 10 µM
[1] = system: RAW-Dual (murine macrophage reporter line); assay: NF-kB reporter (SEAP) activity fold change vs agonist alone; higher = enhanced NF-kB activity
How it was run: (§1)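 Compound reached 10 μM final in each well by pin transfer, onto RAW-Dual murine macrophage reporter cells seeded at 50 000 per well in 384-well plates. After 1 hour at 37 °C, the cells were stimulated overnight with a PRR agonist. SEAP in the supernatant was read with QUANTI-Blue at 620 nm absorbance for NF-κB, and Lucia luciferase was read with QUANTI-Luc luminescence for IRF. Each signal was turned into fold change against the mean agonist-only control on the same plate, and two replicate plates were averaged with propagated errors.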

[2] = system: RAW-Dual (murine macrophage reporter line); assay: IRF reporter (Lucia luciferase) activity fold change vs agonist alone; higher = enhanced IRF activity
How it was run: as §1

[3] = system: RAW-Dual (murine macrophage reporter line); assay: viability score (confluency relative to resting cells, overnight) (fraction); higher = more viable, active = viable (0.7 or more)
How it was run: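 RAW-Dual macrophages in 384-well plates were treated overnight with compound at 10 μM final. IncuCyte imaging recorded confluency, and IncuCyte software built two confluency masks across every imaged well. The viability score expresses confluency relative to resting cells and was judged against a cutoff, which a compound met only if both masks exceeded 70% of resting cells.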

[4] = agonist: CpG ODN 1826 0.5 ug/mL

Structure (SMILES)	NF-kB reporter [1, 4]	NF-kB reporter ([1]; agonist: LPS 0.1 ug/mL)	NF-kB reporter ([1]; agonist: MPLA […])	IRF reporter ([2]; agonist: 3'3'-cGAMP 10 ug/mL)	IRF reporter ([2]; agonist: LPS 0.1 ug/mL)	IRF reporter ([2]; agonist: MPLA […])	viability score [3]
Cc1cccc2sc(NNC(=O)c3ccc(S(=O)(=O)N4CCc5ccccc5C4)cc3)nc12	0.923 ± 0.093	0.973 ± 0.063	0.93 ± 0.079	0.929 ± 0.067	1.2 ± 0.2	0.93 ± 0.11	0.995 (active)
CCSc1nc(-c2cccs2)cc(C(F)(F)F)c1C#N	0.77 ± 0.078	1.05 ± 0.069	1.66 ± 0.063	0.904 ± 0.13	1.18 ± 0.12	1.9 ± 0.25	0.999 (active)
Cl.N=C(N)NC(=O)c1nc(Cl)c(N)nc1N.O.O	0.856 ± 0.044	1.01 ± 0.087	1.05 ± 0.065	1.04 ± 0.048	1.2 ± 0.29	1.3 ± 0.46	0.984 (active)
O=C(NC1CCCCC1)c1cccc(C(F)(F)F)c1	0.851 ± 0.31	1.09 ± 0.14	1 ± 0.12	0.775 ± 0.033	1.15 ± 0.16	1.47 ± 0.3	0.997 (active)
CC(C)Sc1ccc(CC(=O)N2C3C=CCC2CC3)cc1 (centres undefined)	0.963 ± 0.12	1.03 ± 0.082	1.08 ± 0.1	1 ± 0.1	1.43 ± 0.11	1.38 ± 0.24	0.877 (active)
c1ccc2sc(SCCCCSc3nc4ccccc4s3)nc2c1	1.11 ± 0.087	1.02 ± 0.1	0.938 ± 0.035	0.953 ± 0.14	1.06 ± 0.1	0.977 ± 0.17	0.998 (active)
N#Cc1c(N=Cc2ccc(Cl)cc2)sc2c1CCCC2	0.912 ± 0.16	1.01 ± 0.21	0.89 ± 0.068	0.915 ± 0.031	1.17 ± 0.21	1.21 ± 0.12	1 (active)
O=C(O)C=Cc1cccc(NS(=O)(=O)C=Cc2ccccc2)c1	1.06 ± 0.094	0.968 ± 0.084	1.33 ± 0.19	0.956 ± 0.07	1.29 ± 0.28	1.34 ± 0.28	1.02 (active)
Cc1ccccc1C(=O)N1CC(S(=O)(=O)CC(C)C)C1	0.961 ± 0.082	0.907 ± 0.076	0.854 ± 0.052	1.04 ± 0.071	1.04 ± 0.13	0.899 ± 0.38	1.02 (active)
CN1CCN(C(=O)N2CCC3(CC2)CC3(F)F)CC1	1.1 ± 0.07	0.939 ± 0.12	0.974 ± 0.025	0.894 ± 0.035	0.914 ± 0.086	0.815 ± 0.086	0.996 (active)
O=C(COC(=O)c1ccc(Cl)c([N+](=O)[O-])c1)c1ccc(Cl)cc1	0.942 ± 0.072	0.978 ± 0.081	0.99 ± 0.093	0.929 ± 0.035	1.22 ± 0.18	1.36 ± 0.29	1.01 (active)
COc1cc(O)c(C(=O)Nc2nc(C(=O)NCCN(C(C)C)C(C)C)cs2)cc1OC	1.25 ± 0.33	1.01 ± 0.073	1.13 ± 0.087	0.997 ± 0.038	0.907 ± 0.1	0.973 ± 0.18	0.994 (active)
